About 13,000 (27%) of roughly 48,000 compounds showed an effect of 50% or more. Some of the results follow.
The compounds below were run on Wolbachia pipientis (assay: Anti-Wolbachia Cell-Based Screen). Conditions: 5 µM.
Type: functional
Design: scale not given: in the data most compounds retested in dose-response had high values

Structure (SMILES) | Percent Effect
O=C(c1cccc2c1OCCO2)N1CCCC1Cn1cccn1 (stereo unspecified) | 5.303%
Cn1cncc1-c1nnc([C@H]2CCN(Cc3ccc(F)c(F)c3)C2)o1 | -0.5491%
CN1CCCN(S(=O)(=O)c2cn(C)cn2)c2cc(Cl)ccc21 | -2.244%
O=C(Cc1ccc2c(c1)CCCC2)NCCc1ccccn1 | 0.3571%
COc1cccc(C(=O)N2CCC3(CCC(=O)N(C(C)C)C3)CC2)c1C | -8.72%
CNS(=O)(=O)Cc1ccc(CNC(=O)c2ccccn2)cc1 | 102.4%
CCN1CCN(S(=O)(=O)c2cc(C)c(Cl)cc2Cl)CC1 | 18.7%
CCCN1CCCN(C(=O)Nc2ccc3c(c2)OCO3)CC1 | -18.65%
Cc1cc(C(=O)NC(C)c2nnn[nH]2)c2cccc(C)c2n1 (stereo unspecified) | 0.7589%
O=C(C1CC=CC1)N1CCC2(CCN(Cc3cccc(F)c3)CC2)C1 | 0.9808%
COc1cc(CNc2ccc(Cl)cc2)ccc1OCC(=O)O | 106%
CN(C)C(=O)CN1CCN(c2ccnc3c(F)ccc(F)c23)CC1 | 6.891%
CN(C)Cc1cc(CC2(NCc3ccccc3Cl)COC2)no1 | -4.538%
Cc1cc(CN2CCc3nc(C(C)C)nc(O)c3CC2)c(C)s1 | 120.7%
Cc1cc(C)n2ncc(CN3CCC(n4cc(CCO)nn4)CC3)c2n1 | 4.389%
O=C(NCc1ccco1)[C@@H]1C[C@H]2OCC[C@H]2N(c2ncc(F)cn2)C1 | 12.25%
CC(C)c1nccn1-c1cccc(C2CCCN2S(=O)(=O)N(C)C)n1 (stereo unspecified) | -5.176%
Fc1ccc(CN2CCOCC3(CCN(Cc4nccs4)C3)C2)cc1.O=C(O)C(F)(F)F.O=C(O)C(F)(F)F (stereo unspecified) | 2.438%
Cc1ocnc1CNC(=O)Nc1ccc(N2CCOC(C)C2)cc1 (stereo unspecified) | 105.8%
Cc1nc(C2CCCN2Cc2cc(Cl)c3c(c2)OCO3)no1 (stereo unspecified) | -3.682%
CS(=O)(=O)N1C[C@@H](NC(=O)c2ccno2)[C@@H]2OCCC[C@@H]21 | 112.1%
Cc1noc([C@@H]2C[C@H]3OCC[C@H]3N(S(C)(=O)=O)C2)n1 | 0.371%
O=C(CCn1cc(Cl)cn1)N1CCC2(CC1)[C@H](O)C[C@@H]2OCCO | -14.25%
O=C1N(c2ccc(F)cc2)Cc2n[nH]c(=O)n21 | 2.178%

Structure (SMILES) | Percent Effect
Cn1nnnc1SCCNC1CCN(c2ccc3c(c2)OCO3)CC1 | -18.49%
Cc1nc2[nH]cnc(NCCN3CCCC3)c-2n1 | 101.2%
CCN(c1ccc(C(=O)N2CCCC2c2cnn(C)c2)cn1)C(C)C (stereo unspecified) | 103.8%
Cc1nc(C)n(CC2CCCN2CCc2cccs2)n1 (stereo unspecified) | -19.79%
NC(=O)C1CCN(C(=O)NCCOc2ccc3c(c2)OCO3)C1 (stereo unspecified) | 88.72%
CN(Cc1ccsc1)C(=O)CN1CCCC1Cn1cccn1 (stereo unspecified) | -10.05%
NC(=O)N1CCCC(C(=O)NCCc2nc(Cc3ccccc3)no2)C1 (stereo unspecified) | 5.914%
O=C(CCc1ccc(F)cc1)NS(=O)(=O)c1ccc2c(c1)OCCO2 | -1.397%
COc1ccc2[nH]cc(-c3ccnc(NC4CCCC4)n3)c2c1 | 98.2%
CCOCc1cnc2n1CCN(C(=O)Cc1ccccn1)C2C.O=C(O)C(F)(F)F (stereo unspecified) | -0.9872%
Cc1ccc(OC2(C(=O)O)CCN(C/C=C/c3ccco3)CC2)c(C)n1 | -5.357%
O=c1cc(CN2CCCC(CCc3c(F)cccc3F)C2)[nH]c(=O)[nH]1 (stereo unspecified) | -9.358%
COc1ccc2c(c1)C1(CCN(Cc3ccoc3)CC1)N(C)CC2 | -15.48%
O=C1NC(C(=O)NCc2cccnc2Oc2ccc(F)c(F)c2)CO1 (stereo unspecified) | 103.5%
CCCN(Cc1ccc(S(=O)(=O)NC)cc1)Cc1ccccc1OC | 2.153%
Cc1cc(C)nc(Nc2cccc(C3CCCN(S(C)(=O)=O)C3)n2)n1 (stereo unspecified) | 85.5%
CN1CCN(CC2(O)CCCN(C(=O)Cc3cccc(O)c3)CC2)CC1 (stereo unspecified) | 188.6%
COc1ccc2c(c1)CCN(CCC(=O)O)CC2 | -10.19%
CC(CNCc1ccc(Cl)c(Cl)c1)Oc1ccccn1.Cl (stereo unspecified) | 9.6%
COCC(=O)Nc1ccccc1-c1ccc(=O)n(C)n1 | 7.916%
COc1ccc(NC2CCN(C3CC3)C2=O)cn1 (stereo unspecified) | -16.66%
Cc1cc(NC(=O)CSc2nc(=O)ccn2C(C)C)no1 | -5.923%
Cc1nc(N(C)C)nc2c1COCC21CCN(C(=O)NCC(C)C)C1 (stereo unspecified) | 114.7%
COCCc1noc(-c2cn(CCc3ccccc3)nn2)n1 | -16.95%

Structure (SMILES) | Percent Effect
CC(c1cccnc1)N1CCN(CCCC#N)CC1 (stereo unspecified) | -7.077%
CCC(C)N(Cc1cc(C)n[nH]1)Cc1ccccc1Cl (stereo unspecified) | 4.348%
CCOc1ccc(CN2CCCC(c3cc4ncccc4[nH]3)C2)cc1 (stereo unspecified) | 111.1%
Cc1noc(C)c1C(=O)NCCN1CCN(c2ccccc2)CC1 | 7.051%
Cn1cc(CN2CCC(F)(F)C3(CCN(c4ncc(F)cn4)C3)C2)cn1.O=C(O)C(F)(F)F (stereo unspecified) | 107.8%
CCS(=O)(=O)N1CCC2(CCN(Cc3cccc(OC)c3)CC2)CC1.O=C(O)C(F)(F)F | -27.27%
CCc1nc(CN2CCCC(NCc3ccc(C(N)=O)cc3)C2)no1 (stereo unspecified) | -8.136%
COc1c(C)cc(CNCc2ccnc(N3CCOCC3)c2)cc1C.Cl | 93.56%
CCCN(CCc1ccccn1)C(=O)CCc1cnn(C)c1 | 95.46%
CN(C)CCn1c2c(ccc1=O)CC(NCc1cnn(C)c1)CC2.O=C(O)C(F)(F)F.O=C(O)C(F)(F)F (stereo unspecified) | 92.68%
c1ccc(Cn2cc(CNc3ncnc4c3CCNCC4)cn2)cc1 | 100.8%
CCC1=N[C@@]2(CC[C@@H]3CN(S(=O)(=O)CC)C[C@@H]32)C(=O)N1CC(C)C | -13.66%
COCCCSc1ccc(NCc2cscn2)cc1 | -5.261%
O=c1cc(CN(CCO)C2CC2)nc2ccccn12 | -7.428%
CCOc1ccccc1C(=O)N1CCCC1c1ncc2c(n1)CCNC2.Cl (stereo unspecified) | 7.885%
O=C(NCc1cn2c(n1)CN(Cc1cccc(F)c1)CC2)C1CCC1.O=C(O)C(F)(F)F | -4.288%
CCCS(=O)(=O)N1CCC2(CCC(=O)N(CCc3cccnc3)C2)CC1 | -2.035%
CC[C@H]1N(Cc2ccc(OC)cc2)CCC[C@]12CCC(=O)N2C | 102.5%
NC(=O)C1CCN(C(=O)c2ccccc2OCc2ccncc2)CC1 | -0.6716%
Cn1cccc1CN1CCc2ncnc(-c3cccnc3)c2CC1 | 88.44%
Cc1ccc(OCC(=O)NC2CC2)nc1 | -4.219%
CCn1cnc(NC(=O)N2CCCC(c3ccccc3)CC2)n1 (stereo unspecified) | 1.274%
CNc1ncc(CN(C)C(=O)CCc2cc3n(n2)CCCNC3)cn1 | -7.945%
COc1cnc(N2C[C@@H](CN3CCOCC3)C[C@H](CO)C2)nc1 | 15.13%

Structure (SMILES) | Percent Effect
COCc1csc(NC(=O)NCc2ccc(C)s2)n1 | 0.0103%
CN(C)S(=O)(=O)N1CC[C@]2(O)CCN(c3nc4ccccc4s3)C[C@@H]2C1 | 10.05%
Cc1csc(CNc2cccc(OCCN3CCCC3)c2)n1 | -3.385%
COCCN1CCN(Cc2nc3c(s2)CCCC3)[C@H]2CS(=O)(=O)C[C@H]21 | -3.056%
CC(C)(C)NC(=O)NC(=O)COc1nc(C(C)(C)C)no1 | -2.31%
Cc1ccc(CC(NC(=O)Cn2cnnn2)c2ccccn2)cc1 (stereo unspecified) | 13.96%
CCc1nc(CN2CCN(C(=O)COCc3ccccc3)CC2)no1 | 16.69%
O=C(c1ccoc1)N1CCCn2nnc(COCC3CC3)c2C1 | -7.176%
CCc1cc(CNC(=O)NCC(c2ccco2)N2CCCC2)[nH]n1 (stereo unspecified) | -1.193%
Cc1nc(N(C)C)nc(N(C)Cc2cnccn2)c1C | 49.18%
CCCC(=O)N1CCC(c2cc3cccnc3c(O)n2)CC1 | 125.1%
CSCC(=O)N1CCCC1c1noc(C2CC2)n1 (stereo unspecified) | 7.079%
CCn1cc(C2CCN(Cc3ccnc(N(C)C)c3)CC2)cn1 | -12.62%
Cc1cc(CN2CCN(c3ccnc(-c4ccccc4)n3)CC2)no1 | 122.7%
CN(Cc1cccnc1)C1COC2(CCN(Cc3nccs3)CC2)C1.O=C(O)C(F)(F)F.O=C(O)C(F)(F)F.O=C(O)C(F)(F)F (stereo unspecified) | 111.1%
Cn1cc(Cl)c(CN2CCCC(Cn3cc(CO)nn3)C2)n1 (stereo unspecified) | -2.88%
CN(C)c1ccc(CCCNC(=O)NCC(O)c2ccsc2)cc1 (stereo unspecified) | 3.16%
Cc1nsc(NC2CCN(c3ccccc3OC(F)F)C2=O)n1 (stereo unspecified) | -11.3%
CC(C)N(C)CC(=O)Nc1ccc(-n2ccc(C(N)=O)n2)cc1 | -7.566%
COCC(=O)Nc1cnc(N2CCN(c3ccccc3)CC2)nc1 | -8.386%
Cc1cnc(N2CC[C@@H]3O[C@@H](COCc4ccccn4)CC[C@@H]32)nc1.O=C(O)C(F)(F)F.O=C(O)C(F)(F)F | 7.451%
COc1ccc(CN2CCOC3(CCCN(c4cnccn4)C3)C2)cc1.O=C(O)C(F)(F)F.O=C(O)C(F)(F)F (stereo unspecified) | -2.164%
CCn1cc(CN2CCCN(C(=O)c3ccc(C)o3)CC2)cn1 | 126.6%
CC(O)c1cccc(N2CCC3(CC2)Nc2ccccc2NC3=O)n1 (stereo unspecified) | 0.04909%

From ChEMBL document CHEMBL3988442, “University of Dundee, Small-Polar-MMV Screening Library” (2021)
